Experimental findings from PubChem BioAssay (Tox21) are described below.

Experiment [1] concerns the target Thyrotropin-releasing hormone receptor (Homo sapiens) (UniProt P34981). The experiment is described as follows: qHTS assay to identify small molecule agonists of the thyrotropin-releasing hormone receptor (TRHR) signaling pathway (AID 1346891; calls by dose curve;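 also: HEK293 cells expressing TRHR with calcium dye readout; series mostly up to about 58 µM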). In a few lines:
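HEK293/TRHR cells, 1500 per well, 18 h 37 °C; Ca dye 2 h 37 °C; pin-tool compound addition (agonist mode); kinetic fluorescence 3 min, 1 s reads; 15 concentrations, triplicate.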
For orientation: qHTS replaces the single test concentration by a dilution series.

Experiment [2] can be described thus: Human pregnane X receptor (PXR) small molecule agonists, qHTS cell viability counter screen (AID 1346977). Also: nearly all actives have a fitted effect of over 50% in size. In a few lines: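 Fluorescence read-out (CellTiter-Fluor) of viability in PXR-Luc HepG2 cells, multiplexed with the luciferase agonist read. Compounds in DMSO added after 5hr plating; 24hr total exposure at 37C, 5% CO2.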
Experiment [3] in a line: Caspase-3/7 induction in HepG2 cells by small molecules, qHTS assay (AID 1346978). Also: nearly all actives have a fitted effect of over 15% in size. In a few lines:
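Caspase-3/7 induction was measured by Caspase-Glo 3/7 luminescence (30 min, room temperature) after a 17 hr compound exposure of wild-type HepG2 cells seeded at 2,000 per well and pre-incubated 5 hr.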

Experiment [4] is described as follows: Caspase-3/7 induction in CHO-K1 cells by small molecules, qHTS cell viability counter screen (AID 1346979). Also: nearly all actives have a fitted effect of over 35% in size. In a few lines: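 CHO-K1 wt, 1,500 cells/well; 5hr pre-incubation 37C/5% CO2; compound pin transfer (DMSO); 16hr exposure; CellTiter-Fluor added, 1hr, fluorescence read.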
Experiment [5] can be described thus: Caspase-3/7 induction in CHO-K1 cells by small molecules, qHTS assay (AID 1346980). Also: nearly all actives have a fitted effect of over 15% in size. In a few lines:
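Luminescent Caspase-Glo 3/7 read (30min, room temperature) quantified apoptosis induction. Cells were wild-type CHO-K1, treated with compound for 17hr at 37 C and 5% CO2.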

The nature of experiment [6]: Caspase-3/7 induction in HepG2 cells by small molecules, qHTS cell viability counter screen (AID 1346981). Also: series mostly up to about 92 µM; nearly all actives have a fitted effect of over 30% in size. In a few lines:
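Cell viability is measured as a cytotoxicity counter screen alongside the Caspase-Glo 3/7 readout in identical wells. Wild-type HepG2 cells are treated with test compounds for 16 hr at 37 C before CellTiter-Fluor addition and a 1-hr incubation.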

In experiment [7] the target is Nuclear receptor subfamily 1 group I member 2 (Homo sapiens) (UniProt O75469). The experiment is described as follows: Human pregnane X receptor (PXR) small molecule agonists, qHTS assay (AID 1346982). Also: nearly all actives have a fitted effect of over 35% in size. Also: potency is read from the fitted curve at half-maximal effect. In a few lines:
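Cells: HepG2 stably carrying PXR-Luc. Medium held 5% charcoal-stripped FBS. Compounds in DMSO added after 5 hr plating, incubated 24 hr, then luminescence quantified with ONE-Glo.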

In experiment [8] the target is Cytochrome P450 2D6 (Homo sapiens) (UniProt P10635). The experiment is described as follows: Cytochrome P450 Family 2 Subfamily D Member 6 (CYP2D6) small molecule antagonists: luciferase reporter qHTS assay (AID 1671196). Also: nearly all actives have a fitted effect of over 50% in size. Also: potency is read from the fitted curve at half-maximal effect. The method in brief: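 Enzyme and proluciferin substrate were first combined with test chemical for 10 min at room temperature. Adding NADPH regeneration solution started a 1 h reaction, stopped with luciferin detection reagent and read by luminescence 20 min later.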

The target in experiment [9] is Cytochrome P450 2C9 (Homo sapiens) (UniProt P11712). The experiment can be described thus: Cytochrome P450 Family 2 Subfamily C Member 9 (CYP2C9) small molecule antagonists: luciferase reporter qHTS assay (AID 1671198). Also: nearly all actives have a fitted effect of over 50% in size. Also: potency is read from the fitted curve at half-maximal effect. In a few lines: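 Enzyme-substrate mix preincubated with compound 10 min at room temperature; reaction started with NADPH regeneration solution, 1 h 37C. Luminescent luciferin product read after 20 min detection reagent.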

Experiment [10] addresses Cytochrome P450 1A2 (Homo sapiens) (UniProt P05177). The experiment is described as follows: Cytochrome P450 Family 1 Subfamily A Member 2 (CYP1A2) small molecule antagonists: luciferase reporter qHTS assay (AID 1671199). Also: nearly all actives have a fitted effect of over 50% in size. Also: potency is read from the fitted curve at half-maximal effect. The method in brief: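 Compounds were incubated with CYP1A2 and a luminogenic proluciferin substrate for 10 min at room temperature before the reaction was started with NADPH regeneration solution. After 1 h, detection reagent was added and light output, proportional to CYP activity, was recorded.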
In general terms: Reporter assays use an easily measured gene product as a stand-in for the process of interest.

Experiment [11] addresses Voltage-gated inwardly rectifying potassium channel KCNH2 (Homo sapiens) (UniProt Q12809). The experiment can be described thus: Human Ether-a-go-go-Related Gene (hERG) channel small molecule antagonists: fluorescence cell-based qHTS assay (AID 1671200). In a few lines: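 Read-out: thallium influx as a surrogate for potassium, tracked as fluorescence (480 nm ex/540 nm em) every second for 2 min after Stimulus Buffer addition in dye-loaded hERG-U2OS cells.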
For orientation: Block of hERG is tested as a sign of cardiac risk.

In experiment [12] the target is Cytochrome P450 3A4 (Homo sapiens) (UniProt P08684). The experiment can be described thus: Cytochrome P450 Family 3 Subfamily A Member 4 (CYP3A4) small molecule antagonists: luciferase reporter qHTS assay (AID 1671201). The method in brief:
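Luminescent readout (RLU) proportional to CYP3A4 activity, from luciferin generated off a proluciferin substrate. Enzyme–substrate mix plus compound 10 min at room temp, NADPH regeneration 1 h, detection reagent 20 min.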

Experiment [13] addresses Cytochrome P450 2C19 (Homo sapiens) (UniProt P33261). The experiment is described as follows: Cytochrome P450 Family 2 Subfamily C Member 19 (CYP2C19) small molecule antagonists: luciferase reporter qHTS assay (AID 1671197). Also: nearly all actives have a fitted effect of over 65% in size. Also: potency is read from the fitted curve at half-maximal effect. The method in brief:
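Relative luminescence units recorded 20 min after the detection reagent stopped a 1 h, 37C CYP2C19 reaction on proluciferin substrate, which was started by NADPH regeneration following 10 min room-temperature compound preincubation; ketoconazole positive control.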

Experiment [14] has as its target Nuclear receptor subfamily 1 group I member 2 (Rattus norvegicus) (UniProt Q9R1A7). The experiment can be described thus: Rat pregnane X receptor (rPXR) activation by small molecules, qHTS assay (AID 1346983). Also: nearly all actives have a fitted effect of over 20% in size. Particulars: rPXR luciferase reporter cells, One-Glo luminescence, 24 h; max activation: hits give high values. In a few lines: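 Luminescent readout (One-Glo luciferase, 30 min room temperature) followed 24 hr compound treatment at 37 C of rPXR cells plated 2,000 per well and preincubated 5hr; qHTS format with compounds delivered in DMSO.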

Experiment [15] deals with Nuclear receptor subfamily 1 group I member 2 (Homo sapiens) (UniProt O75469). The experiment is described as follows: CYP3A4 induction through human pregnane X receptor (PXR) by small molecules, qHTS assay (AID 1346984). Also: nearly all actives have a fitted effect of over 40% in size. The method in brief: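 Quantitative HTS in DPX-2 cells, i.e. HepG2 transfected with PXR response element and CYP3A4-promoter luciferase. Compounds in DMSO incubated 24hr at 37C; then P450-Glo CYP3A4 substrate, 3uM final, 3hr; One-Glo luminescence.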

Experiment [16] has the same target. The experiment can be described thus: Human pregnane X receptor (PXR) activation by small molecules, qHTS assay (AID 1346985). Also: nearly all actives have a fitted effect of over 40% in size. In a few lines:
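DPX-2 cells (HepG2 co-transfected with a PXR response element and a CYP3A4-promoter luciferase construct) were seeded at 2,000 per well, rested 5 hr at 37C, then exposed to DMSO-dissolved compounds for 24 hr. Activation was read as luciferase luminescence.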

Each structure is given as a SMILES string. Values without a mark were called inactive. Results filed as inconclusive are left out. The source made the active and inactive calls. Unless noted, calls follow the shape of the dose curve; as a rule, active = well fitted curve in the direction sought with a large enough effect in the repeat runs; inconclusive = weak or mixed curves; inactive = no such curve, though single readings can be large; an effect the other way counts as inactive or inconclusive.
% is scaled to controls: 0 for no effect and ±100 for the full control effect.

Voltage-gated inwardly rectifying potassium channel KCNH2 (Homo sapiens), sequence (Q12809 whole entry, looked up): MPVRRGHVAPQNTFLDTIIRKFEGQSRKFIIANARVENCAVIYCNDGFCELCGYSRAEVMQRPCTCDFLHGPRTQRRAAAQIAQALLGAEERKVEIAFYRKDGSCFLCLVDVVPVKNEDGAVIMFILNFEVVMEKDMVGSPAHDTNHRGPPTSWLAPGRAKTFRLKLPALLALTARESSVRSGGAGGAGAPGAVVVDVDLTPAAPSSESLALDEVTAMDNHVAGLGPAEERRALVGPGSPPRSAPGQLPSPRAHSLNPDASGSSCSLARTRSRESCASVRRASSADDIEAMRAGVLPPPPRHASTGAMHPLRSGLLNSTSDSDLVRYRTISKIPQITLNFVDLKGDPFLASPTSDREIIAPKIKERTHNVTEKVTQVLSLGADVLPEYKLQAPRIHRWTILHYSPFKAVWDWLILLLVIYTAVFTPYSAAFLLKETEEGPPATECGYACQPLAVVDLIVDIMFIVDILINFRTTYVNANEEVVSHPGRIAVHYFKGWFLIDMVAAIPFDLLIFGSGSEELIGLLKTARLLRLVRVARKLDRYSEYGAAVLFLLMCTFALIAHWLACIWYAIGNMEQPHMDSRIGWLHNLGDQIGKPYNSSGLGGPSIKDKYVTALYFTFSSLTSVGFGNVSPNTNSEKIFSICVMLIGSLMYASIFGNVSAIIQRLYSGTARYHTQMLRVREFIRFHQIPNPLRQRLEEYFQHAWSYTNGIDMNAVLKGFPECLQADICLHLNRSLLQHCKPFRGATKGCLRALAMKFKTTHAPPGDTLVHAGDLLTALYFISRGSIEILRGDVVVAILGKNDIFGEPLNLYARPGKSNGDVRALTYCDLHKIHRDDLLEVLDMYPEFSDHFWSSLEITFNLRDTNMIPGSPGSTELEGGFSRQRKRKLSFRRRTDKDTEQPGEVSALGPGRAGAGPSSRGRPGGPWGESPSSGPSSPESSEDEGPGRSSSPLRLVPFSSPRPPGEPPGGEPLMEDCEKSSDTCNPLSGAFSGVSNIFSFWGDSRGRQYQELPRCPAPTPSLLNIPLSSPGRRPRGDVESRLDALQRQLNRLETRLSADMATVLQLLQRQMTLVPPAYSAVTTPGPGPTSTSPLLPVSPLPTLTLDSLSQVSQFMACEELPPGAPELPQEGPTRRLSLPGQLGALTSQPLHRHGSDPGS
Cytochrome P450 2C19 (Homo sapiens), sequence (P33261 whole entry, looked up): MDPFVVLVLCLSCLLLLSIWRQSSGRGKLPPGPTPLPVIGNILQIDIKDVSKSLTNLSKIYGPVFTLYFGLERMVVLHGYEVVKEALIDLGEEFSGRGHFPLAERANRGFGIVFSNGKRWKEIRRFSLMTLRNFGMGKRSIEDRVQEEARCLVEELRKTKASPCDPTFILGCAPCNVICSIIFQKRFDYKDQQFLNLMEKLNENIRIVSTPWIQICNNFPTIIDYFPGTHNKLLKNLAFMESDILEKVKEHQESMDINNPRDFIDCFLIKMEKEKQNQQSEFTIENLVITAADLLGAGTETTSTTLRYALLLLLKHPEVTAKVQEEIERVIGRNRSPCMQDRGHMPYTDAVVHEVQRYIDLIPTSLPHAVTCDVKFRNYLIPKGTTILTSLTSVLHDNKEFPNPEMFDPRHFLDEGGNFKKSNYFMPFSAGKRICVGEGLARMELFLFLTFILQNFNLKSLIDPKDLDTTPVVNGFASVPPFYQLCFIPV
Cytochrome P450 1A2 (Homo sapiens), sequence (P05177 whole entry, looked up): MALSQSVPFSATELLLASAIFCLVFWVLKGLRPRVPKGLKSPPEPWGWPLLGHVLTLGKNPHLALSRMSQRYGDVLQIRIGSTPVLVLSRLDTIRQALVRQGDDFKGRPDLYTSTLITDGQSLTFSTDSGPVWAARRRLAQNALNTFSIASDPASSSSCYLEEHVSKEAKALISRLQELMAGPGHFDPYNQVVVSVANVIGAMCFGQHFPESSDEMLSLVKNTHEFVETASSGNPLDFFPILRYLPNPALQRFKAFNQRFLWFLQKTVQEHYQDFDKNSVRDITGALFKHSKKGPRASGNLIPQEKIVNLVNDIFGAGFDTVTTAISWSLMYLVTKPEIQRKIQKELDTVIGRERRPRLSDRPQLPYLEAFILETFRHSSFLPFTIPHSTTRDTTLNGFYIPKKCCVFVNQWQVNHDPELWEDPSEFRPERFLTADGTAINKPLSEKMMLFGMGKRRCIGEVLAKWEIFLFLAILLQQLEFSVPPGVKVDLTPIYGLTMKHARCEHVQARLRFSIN
Thyrotropin-releasing hormone receptor (Homo sapiens), sequence (P34981 whole entry, looked up): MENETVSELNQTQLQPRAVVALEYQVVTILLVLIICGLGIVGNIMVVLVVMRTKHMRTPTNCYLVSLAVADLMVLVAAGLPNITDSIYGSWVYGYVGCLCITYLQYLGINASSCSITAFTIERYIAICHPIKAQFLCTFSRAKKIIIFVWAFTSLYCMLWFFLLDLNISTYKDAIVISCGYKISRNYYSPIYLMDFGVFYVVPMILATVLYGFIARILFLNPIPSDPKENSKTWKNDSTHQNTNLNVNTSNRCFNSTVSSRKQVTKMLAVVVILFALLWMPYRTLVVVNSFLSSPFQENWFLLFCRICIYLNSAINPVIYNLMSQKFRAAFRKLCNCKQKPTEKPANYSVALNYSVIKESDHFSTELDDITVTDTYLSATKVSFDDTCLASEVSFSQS
Cytochrome P450 3A4 (Homo sapiens), sequence (P08684 whole entry, looked up): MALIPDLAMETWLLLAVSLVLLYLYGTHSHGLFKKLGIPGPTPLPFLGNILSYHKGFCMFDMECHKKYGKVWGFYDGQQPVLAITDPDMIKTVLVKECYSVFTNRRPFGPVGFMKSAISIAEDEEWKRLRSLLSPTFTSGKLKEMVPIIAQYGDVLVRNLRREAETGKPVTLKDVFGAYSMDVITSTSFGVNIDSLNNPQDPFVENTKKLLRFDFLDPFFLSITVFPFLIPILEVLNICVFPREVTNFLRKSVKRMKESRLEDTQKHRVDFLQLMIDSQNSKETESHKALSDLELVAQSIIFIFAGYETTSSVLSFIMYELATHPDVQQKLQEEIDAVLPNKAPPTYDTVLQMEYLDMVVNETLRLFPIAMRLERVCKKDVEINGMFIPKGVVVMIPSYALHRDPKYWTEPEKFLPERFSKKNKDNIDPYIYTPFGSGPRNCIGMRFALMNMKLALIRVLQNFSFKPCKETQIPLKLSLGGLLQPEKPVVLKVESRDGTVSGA
Cytochrome P450 2D6 (Homo sapiens), sequence (P10635 whole entry, looked up): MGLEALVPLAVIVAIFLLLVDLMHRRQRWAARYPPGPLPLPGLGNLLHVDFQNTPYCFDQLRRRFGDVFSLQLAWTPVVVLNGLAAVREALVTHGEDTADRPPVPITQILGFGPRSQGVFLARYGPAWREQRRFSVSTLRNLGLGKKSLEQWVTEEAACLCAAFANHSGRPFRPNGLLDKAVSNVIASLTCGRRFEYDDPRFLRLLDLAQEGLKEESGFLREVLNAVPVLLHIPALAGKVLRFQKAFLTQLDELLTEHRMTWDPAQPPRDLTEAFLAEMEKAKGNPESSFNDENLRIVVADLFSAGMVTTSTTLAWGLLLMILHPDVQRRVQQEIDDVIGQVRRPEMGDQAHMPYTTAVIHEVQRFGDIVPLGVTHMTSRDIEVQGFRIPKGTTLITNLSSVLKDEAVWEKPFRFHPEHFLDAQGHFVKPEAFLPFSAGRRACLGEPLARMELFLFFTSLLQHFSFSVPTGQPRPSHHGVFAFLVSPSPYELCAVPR
Nuclear receptor subfamily 1 group I member 2 (Homo sapiens), sequence (O75469 whole entry, looked up): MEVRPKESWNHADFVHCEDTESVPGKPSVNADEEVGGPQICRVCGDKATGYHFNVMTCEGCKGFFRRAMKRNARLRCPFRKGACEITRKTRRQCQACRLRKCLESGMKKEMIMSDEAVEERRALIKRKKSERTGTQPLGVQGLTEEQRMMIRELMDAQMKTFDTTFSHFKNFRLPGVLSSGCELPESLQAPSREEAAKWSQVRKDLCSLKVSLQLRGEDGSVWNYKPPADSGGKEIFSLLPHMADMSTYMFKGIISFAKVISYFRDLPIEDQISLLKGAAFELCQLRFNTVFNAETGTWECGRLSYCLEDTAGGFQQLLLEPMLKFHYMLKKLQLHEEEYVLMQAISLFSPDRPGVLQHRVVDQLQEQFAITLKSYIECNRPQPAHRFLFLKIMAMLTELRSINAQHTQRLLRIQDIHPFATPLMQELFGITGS
Cytochrome P450 2C9 (Homo sapiens), sequence (P11712 whole entry, looked up): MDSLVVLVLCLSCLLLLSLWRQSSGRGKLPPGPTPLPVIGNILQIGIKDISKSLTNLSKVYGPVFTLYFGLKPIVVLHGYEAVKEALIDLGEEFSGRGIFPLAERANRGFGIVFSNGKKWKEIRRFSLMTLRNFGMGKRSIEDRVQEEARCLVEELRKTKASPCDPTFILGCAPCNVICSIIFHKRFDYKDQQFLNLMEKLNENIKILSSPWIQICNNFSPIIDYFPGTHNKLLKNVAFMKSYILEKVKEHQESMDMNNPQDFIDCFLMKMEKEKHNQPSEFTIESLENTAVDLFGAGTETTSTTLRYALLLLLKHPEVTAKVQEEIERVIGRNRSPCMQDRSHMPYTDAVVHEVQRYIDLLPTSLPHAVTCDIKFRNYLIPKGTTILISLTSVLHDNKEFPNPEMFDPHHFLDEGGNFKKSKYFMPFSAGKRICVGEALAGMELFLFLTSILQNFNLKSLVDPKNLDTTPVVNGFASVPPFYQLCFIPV
Nuclear receptor subfamily 1 group I member 2 (Rattus norvegicus), sequence (Q9R1A7 whole entry, looked up): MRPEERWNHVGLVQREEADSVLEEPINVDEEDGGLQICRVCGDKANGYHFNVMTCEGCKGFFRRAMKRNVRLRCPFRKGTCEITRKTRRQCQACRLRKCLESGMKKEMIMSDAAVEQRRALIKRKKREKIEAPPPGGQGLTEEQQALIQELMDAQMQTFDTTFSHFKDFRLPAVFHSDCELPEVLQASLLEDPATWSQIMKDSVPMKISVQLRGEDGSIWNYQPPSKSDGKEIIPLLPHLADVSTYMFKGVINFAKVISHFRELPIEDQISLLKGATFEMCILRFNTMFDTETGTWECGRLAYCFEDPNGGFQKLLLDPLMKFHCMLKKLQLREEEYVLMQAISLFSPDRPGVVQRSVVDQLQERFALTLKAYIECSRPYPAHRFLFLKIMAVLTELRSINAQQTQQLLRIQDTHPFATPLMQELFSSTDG

For `CN1Cc2cc(C(=O)N3CCC(C4CCNCC4)CC3)ccc2N[C@@H](CC(=O)O)C1=O`, the Potency result in [1], in experiment [2], in [3], in experiment [4], in [6] and in [7] was “inactive” each time. The Potency result in experiment [8], in experiment [9], in experiment [10] and in experiment [11] was “inactive” throughout. In addition, in experiment [5], the outcome was inactive.

For the compound `Nc1c(I)cc(I)c(C(=O)N(CCC(=O)O)c2ccccc2)c1I`, the Potency entry in experiment [1], in experiment [2], in [3], in experiment [4], in experiment [6] and in experiment [8] was “inactive” throughout. Also, the Potency entry in experiment [10], in [11] and in experiment [12] was “inactive” each time. Moreover, the compound was called inactive in experiment [5]. In experiment [7], the Potency is 26.6 µM (active).

Take `O=S1OCCO1`: the Potency entry in [1], in experiment [2], in [3], in experiment [4], in experiment [6] and in experiment [7] was “inactive” each time. The Potency result in experiment [8], in experiment [9] and in [11] was “inactive” throughout. The call in experiment [5] was inactive.

For `CC(C)=CC=O`, the Potency entry in experiment [1], in experiment [2], in [3], in experiment [4], in experiment [6] and in [7] was “inactive” each time. Besides, the Potency entry in [8], in experiment [13], in experiment [9], in experiment [11] and in experiment [12] was “inactive” throughout. Further, in [5], the result was inactive.

Take `COC(=O)[C@@H]1CC2=CC(=O)CC[C@]2(C)[C@@]23O[C@@H]2C[C@@]2(C)[C@@H](CC[C@@]24CCC(=O)O4)[C@H]13`: the Potency result in experiment [1], in experiment [2], in experiment [3], in [4], in experiment [6] and in experiment [7] was “inactive” throughout. The Potency result in [15], in [16], in [9], in experiment [10], in [11] and in [12] was “inactive” in each case. Moreover, the compound was classed as inactive in experiment [5]. The max activation in experiment [14] was -1.51%.

With `CCOC(=O)OCC`, the Potency result in experiment [1], in experiment [2], in experiment [3], in experiment [4], in experiment [6] and in experiment [7] was “inactive” in each case. In addition, the Potency result in experiment [13], in experiment [9] and in [11] was “inactive” throughout. Moreover, in [5], the compound was classed as inactive. Further, the Potency was 23.3 µM (active) in experiment [8] and 41.5 µM (active) in experiment [10].

`CC(CCc1ccc2c(c1)OCO2)NN` (centres undefined): the Potency entry in experiment [1], in experiment [2], in experiment [3], in [4], in experiment [6] and in experiment [7] was “inactive” throughout. In addition, the Potency entry in experiment [11] was “inactive”. Moreover, the result in experiment [5] was inactive. Moreover, the Potency was 30.9 µM (active) in experiment [8], 38.9 µM (active) in [13], 15.5 µM (active) in experiment [9] and 1.44 µM (active) in experiment [10].

For `CCC1(C)CC(=O)NC1=O` (centres undefined), the Potency result in experiment [1], in experiment [2], in experiment [3], in [4], in experiment [6] and in [7] was “inactive” throughout. Moreover, the Potency result in experiment [15], in experiment [16], in experiment [8], in [13], in experiment [9] and in experiment [10] was “inactive” in each case. For the same compound, the Potency result in [11] and in experiment [12] was “inactive” each time. The call in experiment [5] was inactive. The max activation in experiment [14] was -2.98%.

As for `C1COCO1`, the Potency result in [1], in [2], in experiment [3], in [4], in [6] and in experiment [7] was “inactive” in each case. For the same compound, the Potency result in experiment [8], in experiment [10], in [11] and in experiment [12] was “inactive” throughout. In addition, the compound was classed as inactive in experiment [5].
